Calls of active or inactive are those of the source. Rule for the calls: active = hit-call score of the fitted dose curve at least 0.9, where 1 is the maximum; inactive = score below 0.9.
Legend:
[1] = BSK_hDFCGF_SRB: Viability Assessment in the BioMAP Diversity Plus: hDFCGF Assay (AID 2283061); settings: primary human foreskin fibroblasts;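 note: cells exposed to compound for 24 h before the read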
Procedure, shortened: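 Readout is SRB absorbance at 560 nm, reflecting total protein in parallel cultures of human foreskin fibroblasts harvested 24 h after chemical dosing. Activity was fitted bidirectionally relative to DMSO.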

[2] = read-out: TIMP metallopeptidase inhibitor 1 (TIMP1), TIMP1 (gene 7076); assay: BSK_hDFCGF_TIMP1: BioMAP Diversity Plus: hDFCGF Assay for TIMP metallopeptidase inhibitor 1 (TIMP1) Biomarker Activity (AID 2283062); settings: primary human foreskin fibroblasts; actives raise or lower the signal
Procedure, shortened: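 Human skin fibroblasts (primary), hDFCGF system; compound exposure 24 h; TIMP-1 by ELISA; bidirectional fit vs DMSO negative control; overt cytotoxicity by SRB in parallel wells.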

[3] = read-out: Monokine induced gamma interferon (MIG), CXCL9 (gene 4283); assay: BSK_hDFCGF_MIG: BioMAP Diversity Plus: hDFCGF Assay for Monokine induced gamma interferon (MIG) Biomarker Activity (AID 2283063); settings: primary human foreskin fibroblasts; actives raise or lower the signal
Procedure, shortened: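 Chemicals were added to primary human foreskin fibroblast cultures, which were sampled 24 h later. MIG levels were then quantified by ELISA and responses fitted in both directions relative to DMSO.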

[4] = read-out: Matrix Metallopeptidase 1 (MMP1), MMP1 (gene 4312); assay: BSK_hDFCGF_MMP1: BioMAP Diversity Plus: hDFCGF Assay for Matrix Metallopeptidase 1 (MMP1) Biomarker Activity (AID 2283064); settings: primary human foreskin fibroblasts; actives raise or lower the signal
Procedure, shortened: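 hDFCGF primary fibroblasts (human foreskin); chemical added; 24 h; MMP1 by ELISA; bidirectional fit vs DMSO.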

[5] = read-out: Vascular cell adhesion molecule 1 (VCAM1), VCAM1 (gene 7412); assay: BSK_hDFCGF_VCAM1: BioMAP Diversity Plus: hDFCGF Assay for Vascular cell adhesion molecule 1 (VCAM1) Biomarker Activity (AID 2283065); settings: primary human foreskin fibroblasts; actives raise or lower the signal;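 for AC50: VCAM-1 protein level quantified by ELISA after 24 h chemical exposure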
Procedure, shortened: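 Human foreskin fibroblast primary cells, chemical exposure 24 h; VCAM-1 by ELISA; bidirectional fit, DMSO = negative control/baseline.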

[6] = read-out: Plasminogen activator inhibitor-1 (PAI1), SERPINE1 (gene 5054); assay: BSK_hDFCGF_PAI1: BioMAP Diversity Plus: hDFCGF Assay for Plasminogen activator inhibitor-1 (PAI1) Biomarker Activity (AID 2283066); settings: primary human foreskin fibroblasts; actives raise or lower the signal
Procedure, shortened: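 Human foreskin fibroblast primary cells, 24 h chemical exposure; PAI-1 measured by ELISA. Bidirectional fitting relative to DMSO; parallel cultures stained with SRB for total protein to flag overt cytotoxicity.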

[7] = read-out: Intercellular Adhesion Molecule 1 (ICAM1), ICAM1 (gene 3383); assay: BSK_KF3CT_ICAM1: BioMAP Diversity Plus: KF3CT Assay for Intercellular Adhesion Molecule 1 (ICAM1) Biomarker Activity (AID 2283067); settings: primary human keratinocytes with fibroblasts; actives raise or lower the signal
Procedure, shortened: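 ICAM-1 levels are measured by ELISA 24 h after dosing a primary human co-culture of keratinocytes and foreskin fibroblasts. Activity in either direction is fitted relative to DMSO vehicle.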

[8] = read-out: Interferon-gamma inducible Protein 10 (IP10), CXCL10 (gene 3627); assay: BSK_KF3CT_IP10: BioMAP Diversity Plus: KF3CT Assay for Interferon-gamma inducible Protein 10 (IP10) Biomarker Activity (AID 2283068); settings: primary human keratinocytes with fibroblasts; actives raise or lower the signal
Procedure, shortened: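 Signal is secreted/surface IP-10 by ELISA in a human primary skin co-culture of keratinocytes and foreskin fibroblasts, taken 24 h post-dosing; DMSO served as negative control.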

[9] = BSK_KF3CT_SRB: Viability Assessment in the BioMAP Diversity Plus: KF3CT Assay (AID 2283069); settings: primary human keratinocytes with fibroblasts;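 note: total protein by sulforhodamine B staining as a cytotoxicity measure; read 24 h after compound addition; fitted for both signal gain and loss against DMSO baseline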
Procedure, shortened: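 Keratinocytes co-cultured with foreskin fibroblasts (human primary); chemical added, 24 h; fix 10% TCA, stain 0.1% SRB, A560. Bidirectional fit vs DMSO.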

[10] = read-out: Interleukin-1 alpha (IL1a), IL1A (gene 3552); assay: BSK_KF3CT_IL1a: BioMAP Diversity Plus: KF3CT Assay for Interleukin-1 alpha (IL1a) Biomarker Activity (AID 2283070); settings: primary human keratinocytes with fibroblasts; actives raise or lower the signal
Procedure, shortened: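 Chemicals were dosed onto co-cultured human keratinocytes and foreskin fibroblasts, IL-1a was quantified by ELISA at 24 h, and activity was fitted in both directions relative to DMSO controls.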

[11] = read-out: TIMP metallopeptidase inhibitor 2 (TIMP2), TIMP2 (gene 7077); assay: BSK_KF3CT_TIMP2: BioMAP Diversity Plus: KF3CT Assay for TIMP metallopeptidase inhibitor 2 (TIMP2) Biomarker Activity (AID 2283071); settings: primary human keratinocytes with fibroblasts; actives raise or lower the signal
Procedure, shortened: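 Co-culture of human primary keratinocytes and foreskin fibroblasts, measured 24 h after chemical dosing. TIMP-2 quantified by ELISA and fitted in both directions relative to DMSO. Cytotoxicity checked in parallel cultures by SRB total-protein staining.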

[12] = read-out: Transforming growth factor beta 1 (TGFb1), TGFB1 (gene 7040); assay: BSK_KF3CT_TGFb1: BioMAP Diversity Plus: KF3CT Assay for Transforming growth factor beta 1 (TGFb1) Biomarker Activity (AID 2283072); settings: primary human keratinocytes with fibroblasts; actives raise or lower the signal
Procedure, shortened: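 Human keratinocyte/foreskin fibroblast co-culture; TGF-b1 measured by ELISA 24 h after dosing, fitted bidirectionally versus DMSO. Cytotoxicity checked in parallel cultures by total protein (SRB staining, 560 nm).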

[13] = read-out: C-C motif chemokine 2 (Homo sapiens) (UniProt P13500); assay: BSK_KF3CT_MCP1: BioMAP Diversity Plus: KF3CT Assay for Monocyte Chemoattractant Protein 1 (MCP1/CCL2) Biomarker Activity (AID 2283073); settings: primary human keratinocytes with fibroblasts; actives raise or lower the signal
Procedure, shortened: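 ELISA readout of MCP-1 after 24 h chemical dosing of a human skin primary co-culture of keratinocytes and foreskin fibroblasts. Activity was fitted in both directions against DMSO.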

[14] = read-out: Matrix Metallopeptidase 9 (MMP9), MMP9 (gene 4318); assay: BSK_KF3CT_MMP9: BioMAP Diversity Plus: KF3CT Assay for Matrix Metallopeptidase 9 (MMP9) Biomarker Activity (AID 2283074); settings: primary human keratinocytes with fibroblasts; actives raise or lower the signal;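 for AC50: MMP9 protein level quantified by ELISA in the co-culture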
Procedure, shortened: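 Human keratinocyte/foreskin fibroblast co-culture; compound added; 24 h; MMP-9 by ELISA; bidirectional fit vs DMSO baseline.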

[15] = read-out: urokinase plasminogen activator (uPA), PLAU (gene 5328); assay: BSK_KF3CT_uPA: BioMAP Diversity Plus: KF3CT Assay for urokinase plasminogen activator (uPA) Biomarker Activity (AID 2283075); settings: primary human keratinocytes with fibroblasts; actives raise or lower the signal
Procedure, shortened: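 ELISA readout of uPA, analyzed for signal gain or loss relative to DMSO, from a human primary keratinocyte–foreskin fibroblast co-culture measured 24 h after chemical treatment.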

CD40, CD40 (gene 958) = assay: BSK_LPS_CD40: BioMAP Diversity Plus: LPS Assay for CD40 Biomarker Activity (AID 2283076); settings: primary human HUVEC with PBMC; actives raise or lower the signal
Procedure, shortened: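 Cells were dosed, incubated 24 h, then assayed for CD40 by ELISA. Gain or loss of signal was analysed relative to DMSO controls. The culture paired human umbilical vein endothelium with peripheral blood mononuclear cells.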

[16] = read-out: E-selectin (Homo sapiens) (UniProt P16581); assay: BSK_LPS_Eselectin: BioMAP Diversity Plus: LPS Assay for Eselectin Biomarker Activity (AID 2283077); settings: primary human HUVEC with PBMC; actives raise or lower the signal
Procedure, shortened: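 Primary human vascular co-culture (endothelium plus PBMC) was dosed with chemical, then E-selectin quantified by ELISA at 24 h. Endpoint values derive from bidirectional curve fitting relative to DMSO.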

[17] = read-out: Interleukin-8 (IL8), CXCL8 (gene 3576); assay: BSK_LPS_IL8: BioMAP Diversity Plus: LPS Assay for Interleukin-8 (IL8) Biomarker Activity (AID 2283078); settings: primary human HUVEC with PBMC; actives raise or lower the signal
Procedure, shortened: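 Readout is IL-8 by ELISA, taken 24 h after compounds were added to LPS-stimulated endothelial/PBMC co-cultures. Both increases and decreases relative to DMSO control were scored through bidirectional fitting.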

[18] = BSK_LPS_SRB: Viability Assessment in the BioMAP Diversity Plus: LPS Assay (AID 2283079); settings: primary human HUVEC with PBMC;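 note: total protein by sulforhodamine B absorbance as a cytotoxicity measure; measured one day after compound addition; fitted in both directions against DMSO so loss or gain of signal counts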
Procedure, shortened: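 Readout is SRB absorbance at 560 nm (0.1% stain, TCA-fixed parallel cultures) as a total-protein cytotoxicity measure. Cells: primary human umbilical vein endothelium plus peripheral blood mononuclear cells, 24 h after chemical exposure; DMSO served as baseline.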

[19] = read-out: Interleukin-1 alpha (IL1a), IL1A (gene 3552); assay: BSK_LPS_IL1a: BioMAP Diversity Plus: LPS Assay for Interleukin-1 alpha (IL1a) Biomarker Activity (AID 2283080); settings: primary human HUVEC with PBMC; actives raise or lower the signal
Procedure, shortened: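 ELISA read-out of IL-1 alpha from a human primary vascular co-culture (endothelium plus PBMC) under LPS, sampled 24 hours post-dosing. Activity was fitted in both directions relative to DMSO controls.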

Measured: AC50

Chain of E-selectin (Homo sapiens) (P16581 whole entry, looked up): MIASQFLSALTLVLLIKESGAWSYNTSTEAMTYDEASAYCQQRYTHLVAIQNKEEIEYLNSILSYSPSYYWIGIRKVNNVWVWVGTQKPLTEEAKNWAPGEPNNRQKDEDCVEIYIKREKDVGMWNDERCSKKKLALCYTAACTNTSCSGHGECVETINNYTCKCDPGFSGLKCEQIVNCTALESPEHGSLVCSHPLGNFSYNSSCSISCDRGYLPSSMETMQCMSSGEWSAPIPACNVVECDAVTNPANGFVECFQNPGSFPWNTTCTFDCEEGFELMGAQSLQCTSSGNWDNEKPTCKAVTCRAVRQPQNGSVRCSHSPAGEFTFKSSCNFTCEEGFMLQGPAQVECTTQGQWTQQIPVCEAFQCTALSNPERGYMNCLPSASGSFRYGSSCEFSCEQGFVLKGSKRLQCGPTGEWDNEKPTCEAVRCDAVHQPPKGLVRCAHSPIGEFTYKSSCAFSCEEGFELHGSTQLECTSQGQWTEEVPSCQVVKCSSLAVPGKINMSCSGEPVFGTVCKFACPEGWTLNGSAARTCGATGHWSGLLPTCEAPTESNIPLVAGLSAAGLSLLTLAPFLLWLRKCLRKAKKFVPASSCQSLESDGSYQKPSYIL

O=c1c(-c2ccc(O)cc2)coc2cc(O)ccc12
active: [14] 20 µM
inactive: all other assays above

NCC(F)(F)C(F)(F)C(F)(F)C(F)(F)C(F)(F)C(F)(F)C(F)(F)F
not listed: [12]
inactive: all other assays above

CN(C)C=O
inactive: all assays above

FC(F)(I)C(F)(F)C(F)(F)C(F)(F)C(F)(F)C(F)(F)I
active: [1] 5.33 µM [middle of 5 runs] | [2] 6.72 µM [middle of 5 runs] | [3] 6.07 µM [middle of 5 runs] | [4] 5.8 µM [middle of 5 runs] | [5] 3.81 µM [middle of 5 runs] | [6] 5.44 µM [middle of 5 runs] | [7] 9.2 µM [middle of 5 runs] | [8] 7.76 µM [middle of 5 runs] | [9] 8.99 µM [middle of 5 runs] | [10] 7.77 µM [middle of 5 runs] | [11] 13.2 µM [middle of 5 runs] | [13] 6.01 µM [middle of 5 runs] | [14] 8.17 µM [middle of 5 runs] | [15] 11.7 µM [middle of 5 runs] | [19] 18 µM [middle of 5 runs]

C=C(C)C(=O)OCCC(F)(F)C(F)(F)C(F)(F)C(F)(F)C(F)(F)C(F)(F)F
inactive: all assays above

CC1=C(/C=C/C(C)=C/C=C/C(C)=C/C(=O)O)C(C)(C)CCC1
inactive: [17] | [18] | [19]
active: [1] 34.5 µM | [2] 31.2 µM | [3] 31.8 µM | [5] 18.5 µM | [6] 20 µM | [7] 30.6 µM | [8] 25.6 µM | [9] 32.8 µM | [10] 33.6 µM | [11] 32.3 µM | [12] 30.1 µM | [13] 32.4 µM | [14] 32.6 µM | [15] 31.2 µM | CD40, CD40 (gene 958) 4.45 µM | [16] 6.18 µM

From PubChem BioAssay (EPA / NIEHS)
